Measured values from PubChem BioAssay (EPA / NIEHS).
Results filed as inconclusive are left out. Active and inactive are the calls of the source. Rule for the calls: active = hit-call score of the fitted dose curve at least 0.9, where 1 is the maximum; inconclusive = response in the unintended direction; inactive = score below 0.9.

target: Estrogen receptor (Homo sapiens) + Estrogen receptor beta (Homo sapiens) (UniProt P03372+Q92731); experiment: OT_ER_ERaERb_0480: Odyssey Thera (OT) 8-hour HEK293T Protein-Complementation Assay for Estrogen Receptor-alpha/-beta Heterodimer (AID 2283352)
Sequence (P03372 whole entry, looked up, the tested form may be a part): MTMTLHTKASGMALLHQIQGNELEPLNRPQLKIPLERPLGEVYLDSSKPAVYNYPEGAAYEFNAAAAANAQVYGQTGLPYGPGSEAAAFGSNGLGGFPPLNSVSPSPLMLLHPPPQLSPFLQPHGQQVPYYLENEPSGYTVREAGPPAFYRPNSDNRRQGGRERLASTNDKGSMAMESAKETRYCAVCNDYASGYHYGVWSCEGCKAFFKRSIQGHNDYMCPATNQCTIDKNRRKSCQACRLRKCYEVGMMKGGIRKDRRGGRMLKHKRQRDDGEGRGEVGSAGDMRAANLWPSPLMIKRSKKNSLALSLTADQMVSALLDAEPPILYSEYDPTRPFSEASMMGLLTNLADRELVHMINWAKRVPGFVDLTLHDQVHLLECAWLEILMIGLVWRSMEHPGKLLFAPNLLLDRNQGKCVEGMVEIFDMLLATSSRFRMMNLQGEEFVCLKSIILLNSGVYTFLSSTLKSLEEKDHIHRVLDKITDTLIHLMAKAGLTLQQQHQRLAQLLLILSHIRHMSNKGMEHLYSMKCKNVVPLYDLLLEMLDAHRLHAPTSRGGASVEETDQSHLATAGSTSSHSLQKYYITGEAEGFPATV
Sequence (Q92731 whole entry, looked up, the tested form may be a part): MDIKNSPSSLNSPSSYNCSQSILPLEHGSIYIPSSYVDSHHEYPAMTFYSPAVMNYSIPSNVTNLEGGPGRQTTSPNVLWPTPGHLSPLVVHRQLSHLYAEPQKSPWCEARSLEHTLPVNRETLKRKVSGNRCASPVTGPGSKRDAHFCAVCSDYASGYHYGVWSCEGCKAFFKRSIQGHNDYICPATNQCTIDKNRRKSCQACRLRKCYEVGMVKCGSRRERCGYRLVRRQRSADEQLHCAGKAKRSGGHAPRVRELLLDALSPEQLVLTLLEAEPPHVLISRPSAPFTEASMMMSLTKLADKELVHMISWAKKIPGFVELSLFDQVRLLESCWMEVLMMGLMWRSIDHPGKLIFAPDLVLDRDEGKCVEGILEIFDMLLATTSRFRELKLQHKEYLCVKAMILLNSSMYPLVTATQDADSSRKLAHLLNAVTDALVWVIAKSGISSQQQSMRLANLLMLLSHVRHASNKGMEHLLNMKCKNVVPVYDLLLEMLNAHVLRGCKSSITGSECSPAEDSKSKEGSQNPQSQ
Procedure: OT_ER_ERaERb_0480 is a cell-based assay that uses HEK293T, a human kidney cell line, with measurements taken at 8 hours after chemical dosing in a 384-well plate.OT_ER_ERaERb_0480 is one of one assay component(s) measured or calculated from the OT_ER_ERaERb_0480 assay. It is designed to make measurements of protein fragment complementation, a form of binding reporter, as detected with fluorescence intensity signals by Protein-fragment Complementation technology.Data from the assay component OT_ER_ERaERb_0480 was analyzed into 1 assay endpoint. This assay endpoint, OT_ER_ERaERb_0480, was analyzed in the positive analysis fitting direction relative to DMSO as the negative control and baseline of activity. Using a type of binding reporter, measures of receptor for gain-of-signal activity can be used to understand the binding at the pathway-level as they relate to the gene ESR1 and ESR2. Furthermore, this assay endpoint can be referred to as a primary readout, because the performed assay has only produced 1 assay endpoint. To generalize the intended target to other relatable targets, this assay endpoint is annotated to the nuclear receptor intended target family, where the subfamily is steroidal.
Protein-fragment complementation assay, or PCA, is a method for the identification and quantification of protein-protein interactions. In the PCA, the proteins of interest ("bait" and "prey") are each covalently linked to fragments of a third protein (e.g. DHFR, which acts as a "reporter"). Interaction between the bait and the prey proteins brings the fragments of the reporter protein in close proximity to allow them to form a functional reporter protein whose activity can be measured. […] Fluorescent signal in the basal state of the assay is very low and is primarily punctuate and cytoplasmic. Modulation of this assay is quantified as an increase in mean fluorescence intensity in the nucleus (for agonists) or in the nucleus and cytoplasm (antagonists) relative to vehicle controls, and can be quantified on a high content imaging device or a laser scanning cytometer. The latter instrument is favored for this assay because of the rapid mode of data acquisition, the ability to acquire data from the entire cell population in a well (as opposed to a fraction of the well on the high content devices) and the larger dynamic range typically achieved with this instrument. To assess sensitivity of the ER alpha/ER beta LBD assay to ligand, cells were treated with the ER agonist 17- beta-estradiol (E2) in 10-point concentration- response format for 8 hours and monitored response on a laser scanning plate cytometer (Acumen eX3; TTP Lab Tech).

**Q.** Which outcome does the source give for `CC(C)(C)C1CCC(=O)CC1` here?
**A.** inactive

**Q.** How did the outcome turn out when `CC(C)COC(=O)CC(C(=O)OCC(C)C)S(=O)(=O)O` (stereo not given) was run?
**A.** inactive

**Q.** Which AC50 does the source give for `CN(C)c1ccc2nc3ccc(=[N+](C)C)cc-3sc2c1` here?
**A.** 76.6 µM (active)

**Q.** For `CCOC(=O)c1ccccc1C`, which outcome is on record?
**A.** inactive

**Q.** For `CCCC(CC)c1ccccc1` (stereo not given), which outcome is on record?
**A.** inactive

**Q.** How did the outcome turn out when `CCCCCCCCC(CO)CCCCCC` (stereo not given) was run?
**A.** inactive

**Q.** With `O=C(OCc1ccccc1)c1ccc(O)cc1` as the compound, how does the AC50 read?
**A.** 4.92 µM (active)

**Q.** `C1CNCCN1` was tested. Which outcome did it give?
**A.** inactive

**Q.** For `CCC[Si](OC)(OC)OC`, which outcome is on record?
**A.** inactive

**Q.** How did the outcome turn out when `CC1=CCC2CC1C2(C)C` (stereo not given) was run?
**A.** inactive

**Q.** `Oc1ccccc1Cc1ccccc1O` was tested. Which AC50 did it give?
**A.** 23.4 µM (active)

**Q.** With `CCCCCCOC(=O)CCCCC(=O)OCCCCCC` as the compound, how does the outcome read?
**A.** inactive

**Q.** For `CCCCCCCCCC(C)=O`, which outcome is on record?
**A.** inactive

**Q.** How did the outcome turn out when `CC(=O)OC1CCCCC1C(C)(C)C` (stereo not given) was run?
**A.** inactive

**Q.** For `Oc1ccc(-c2ccccc2)c(Cl)c1`, which AC50 is on record?
**A.** 12.2 µM (active)

**Q.** With `CC(=O)OC(C)c1ccccc1` (stereo not given) as the compound, how does the outcome read?
**A.** inactive

**Q.** `N#Cc1ccc(C(c2ccc(C#N)cc2)n2cncn2)cc1` was tested. Which outcome did it give?
**A.** inactive

**Q.** For `COc1cc(O)c(C(=O)c2ccccc2)cc1S(=O)(=O)O`, which outcome is on record?
**A.** inactive

**Q.** `CC(C)c1ccc(O)c(C(C)C)c1` was tested. Which outcome did it give?
**A.** inactive

**Q.** `COc1ccc(-c2coc3cc(O)cc(O)c3c2=O)cc1` was tested. Which AC50 did it give?
**A.** 2.91 µM (active)

**Q.** How did the outcome turn out when `CCCCNC(=S)NCCCC` was run?
**A.** inactive

**Q.** For `Cc1ccc(C)c(OCCCC(C)(C)C(=O)O)c1`, which outcome is on record?
**A.** inactive

**Q.** `CCCCCCCO` was tested. Which outcome did it give?
**A.** inactive

**Q.** Which outcome does the source give for `C=CCOC(=O)c1ccc(C(=O)OCC=C)c(C(=O)OCC=C)c1` here?
**A.** inactive

**Q.** `CCCCOCCOC(=O)COc1ccc(Cl)cc1Cl` was tested. Which outcome did it give?
**A.** inactive

**Q.** For `CCCCCC(=O)OCC`, which outcome is on record?
**A.** inactive

**Q.** For `c1ccc(Nc2cccc3ccccc23)cc1`, which AC50 is on record?
**A.** 24.8 µM (active)

**Q.** For `COc1ccc(C(=O)c2ccccc2)c(O)c1`, which AC50 is on record?
**A.** 31 µM (active)

**Q.** `COC(=O)c1ccccc1C` was tested. Which outcome did it give?
**A.** inactive

**Q.** Which AC50 does the source give for `CCCCCCCOC(=O)c1ccc(O)cc1` here?
**A.** 5.32 µM (active)

**Q.** `CCCCC(C=O)CC` (stereo not given) was tested. Which outcome did it give?
**A.** inactive

**Q.** How did the outcome turn out when `CCCCCCCCCCCCCCCCCCOS(=O)(=O)O` was run?
**A.** inactive

**Q.** With `Cc1c(C(=O)c2c[nH]n(C)c2=O)ccc(S(C)(=O)=O)c1C1=NOCC1` as the compound, how does the outcome read?
**A.** inactive

**Q.** For `CCCCc1ccc(Cl)cc1`, which outcome is on record?
**A.** inactive

**Q.** How did the outcome turn out when `CCCCC(CC)COS(=O)(=O)O` (stereo not given) was run?
**A.** inactive

**Q.** Which outcome does the source give for `CC(C)c1cc(C(C)C)cc(C(C)C)c1` here?
**A.** inactive

**Q.** `CCCCCCCCCCCCc1ccc(O)cc1` was tested. Which AC50 did it give?
**A.** 1.86 µM (active)

**Q.** Which outcome does the source give for `CC(=O)OCc1ccccc1` here?
**A.** inactive

**Q.** For `CCOC(=O)C1=NOC(c2ccccc2)(c2ccccc2)C1`, which outcome is on record?
**A.** inactive

**Q.** How did the outcome turn out when `Cc1ccc([N+](=O)[O-])cc1N` was run?
**A.** inactive
